# Assay results: PubChem BioAssay (Tox21)
# The source made the active and inactive calls. Calls come from the whole dose curve; as a rule, active = well fitted curve in the direction sought with a large enough effect in the repeat runs; inconclusive = weak or mixed curves; inactive = flat fitted curve, though single readings scatter.
# Test: qHTS assay to test for compound auto fluorescence at 460 nm (blue) in HepG2 cells (AID 720687)
# Details: autofluorescence 405/460 nm, 1 h; series mostly up to 91.3 µM
# From the text: U.S. Tox21 Program National Center for Advancing Translational Sciences [NCATS] NIH Chemical Genomics Center [NCGC] U.S. Environmental Protection Agency [EPA] National Institutes of Environmental Health Sciences [NIEHS] National Toxicology Program [NTP] U.S. Food and Drug Administration [FDA] Tox21 Assay Overview: Compound auto fluorescence often interferes with screening of the compound library against various biological targets and signaling pathways. Some of these compounds may have fluorophoric properties. Such properties may interfere with the assay outputs resulting in false positives and/or negatives. To decrease such complications and ensure the compound activities are relevant in terms of biological response, the Tox21 10K compound library was screened for auto fluorescence. From the fluorophores used as reporter signals in our screening assays, the auto fluorescence equivalencies of compounds against three fluorophores have been evaluated: Triamterene, Fluorescein and Rose Bengal sodium for blue, green and red fluorescence, respectively. The fluorescence intensities were measured using Excitation/Emission wavelengths at 405/460nm, 485/535nm and 540/590nm for blue, green and red labels, respectively. This assay includes the blue fluorescence data.
# Tox21 Assay Protocol Summary: 2,000 HepG2 cells in 5 uL of culture medium (MEM containing 10% FBS) per well were dispensed into black wall/clear bottom 1536-well plates using a Multidrop Combi Dispenser (ThermoFisher Scientific, Waltham, MA). The assay plates were incubated overnight at 37 C to allow cell attachment to the well bottom, followed by the transfer of 23 nL compound or DMSO vehicle by a pintool work station (Kalypsys , San Diego, CA). After the assay plates were incubated for 1 hr at 37 C and 5% CO2, fluorescence intensities in the assay plates were measured by an Envision (PerkinElmer, Shelton, CT) plate reader using three labels for measuring blue, green and red fluorescence at […] 460, 535 and 590 nm respectively.
row,Structure (SMILES),outcome
1,CC(Br)C(=O)O (stereo not given),inactive
2,CCCCCCCCCl,inactive
3,Cc1ccc([N+](=O)[O-])cc1C,inactive
4,O=S(=O)(c1ccc(O)cc1)c1ccc(O)cc1,inactive
5,CCOC(=O)c1ccccc1C(=O)OCC,inactive
6,CCN(CC)CCO,inactive
7,CCNc1nc(NC(C)C)nc(SC)n1,inactive
8,COC(=O)c1ccccc1C(=O)OC,inactive
9,Cc1[nH]c(=O)n(C(C)(C)C)c(=O)c1Cl,inactive
10,CN(N=O)c1ccccc1,inactive
11,CN(C)CCO,inactive
12,C#CC(C)(C)NC(=O)c1cc(Cl)cc(Cl)c1,inactive
13,Nc1ccc(Oc2ccc(N)cc2)cc1,inactive
14,O=NN1CCCC1,inactive
15,CCCCN(CC)C(=O)SCCC,inactive
16,CCN(CC)c1ccccc1,inactive
17,OCCN(CCO)CCO,inactive
18,CC1C=[C-]C=C1.[C-]#[O+].[C-]#[O+].[C-]#[O+].[Mn],inactive
19,O=C(O)c1ccccn1,inactive
20,CCc1cccc(C)c1N(C(=O)CCl)C(C)COC (stereo not given),inactive

row,Structure (SMILES),outcome
1,CC1OC(C)OC(C)O1 (stereo not given),inactive
2,OC(O)C(Cl)(Cl)Cl,inactive
3,O=S(=O)(c1ccc(Cl)cc1)c1cc(Cl)c(Cl)cc1Cl,inactive
4,Clc1ccc(Cl)cc1,inactive
5,C=C(C)CCl,inactive
6,Cc1cccc([N+](=O)[O-])c1,inactive
7,Cc1cc(Cl)ccc1O,inactive
8,CON(C)C(=O)Nc1ccc(Cl)c(Cl)c1,inactive
9,COC(=O)c1ccccc1N,inactive
10,CCCCCCCCCCCC#N,inactive
11,CCCCCOC(=O)c1ccccc1C(=O)OCCCCC,inactive
12,O=NN1CCCCCCC1,inactive
13,COCCl,inactive
14,O=[N+]([O-])c1ccc([As](=O)(O)O)cc1,inactive
15,c1ccc2c(c1)Oc1ccccc1O2,inactive
16,O=c1[nH]c(=O)[nH]c(=O)[nH]1,inactive
17,CC(C)C#N,inactive
18,O=c1n(Cl)c(=O)n(Cl)c(=O)n1Cl,inactive
19,CCC[N+](=O)[O-],inactive
20,CC(C)(C)OOC(C)(C)C,inactive
